Assay outcomes deposited in PubChem BioAssay by several laboratories.
A selection: hits, their analogues and other compounds. The true share with any hit is near 12%.
Lmaj promast – inhibitors of Leishmania major promastigote growth. Leishmania major promastigotes, resazurin fluorescence viability. inhibition, % at 10 µM. 200,000 compounds, 9% hits; in the data active = inhibition above about 50%;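 also: promastigotes grown with compound for 44 hours at 28 °C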
WT yeast gro inh – growth inhibition of WT yeast, mitochondrial fusion screen; mitochondrial fusion phenotypic screen, WT strain; inhibition, % at 10 µM; 190,000 compounds, 2.1% hits; AID 1362; in the data active = inhibition above about 58%; tested in S. cerevisiae
CHOP inhibitor – CHOP inhibition in unfolded protein response. 220,000 compounds, 3.8% hits. inhibition, % at 10 µM. CHO-K1 CHOP-promoter luciferase, tunicamycin-induced, 15-18 h;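 active = compounds that reduced the stress-induced luciferase reporter signal by more than about 70% of percent inhibition, limit read from the data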;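 also: 0% = tunicamycin plus vehicle and 100% = wells without tunicamycin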
Arbovirus inh – blocks arbovirus infection; arbovirus infection cell-based antiviral screen; inhibition, % at 10 µM; 200,000 compounds, 0.37% hits; AID 1251; in the data active = inhibition above about 30%
* hit, by the source's call; / = no result given.

SMILES	Lmaj promast	WT yeast gro inh	CHOP inhibitor	Arbovirus inh
NS(=O)(=O)c1ccc(NC(=O)c2ccc(S(=O)(=O)N3CCc4ccccc43)cc2)cc1	-6.8	2.6	-1.2	14.1
CN(C)S(=O)(=O)c1cccc(NC(=O)c2cncc(Br)c2)c1	88.0*	-10.8	43.1	-1.7
Cc1ccc(C(=O)N/C(=C\c2ccc(Cl)cc2)C(=O)NCCCN2CCOCC2)cc1	2.1	-9.2	3.6	6.9
CCOc1ccc(CCNC(=O)COC(=O)c2nc3nc(C)cc(C)n3n2)cc1OCC	33.9	-1.7	-5.2	-7.8
O=c1[nH]cnc2c1c(-c1ccccc1)cn2-c1ccc(Br)cc1	9.1	70.9*	59.4	-5.0
CCOC(=O)c1ccc(NC(=S)N2CCSC2c2c(F)cc(F)cc2F)cc1 (stereo not given)	40.3	27.2	56.5	40.6*
COc1ccc(Br)cc1[C@H]1[C@H]2C=CC[C@@H](C)[C@@H]2C(=O)N1Cc1ccccc1	/	/	75.0*	/
CC(=O)N1N=C(c2ccco2)CC1c1cc2ccc(C)cc2nc1Cl (stereo not given)	/	/	-0.5	/
Cc1ccc(-c2nnc(Nc3ccc4c(c3)OCO4)c3ccccc23)cc1S(=O)(=O)NC(C)C	91.4*	-3.2	35.9	-21.6
COc1cc(C=O)ccc1OCC(=O)N1CCCC1	-6.7	-11.0	-16.1	-1.5
Cc1ccc(CN2CCN(Cc3nc4ccccc4nc3C)CC2CCO)cc1 (stereo not given)	/	/	19.0	/
CCc1c(C#N)c(SCCC(=O)Nc2ccc(F)cc2)nc2c1C(=O)CC(C)(C)C2	2.8	13.4	87.8*	-15.9
C=CCc1cccc(C=Nc2cc(Br)ccc2O)c1O	11.9	19.1	98.0*	-8.6
O=C(NC(Cc1c[nH]c2ccccc12)C(=O)Nc1ccc(OC(F)(F)F)cc1)c1cccs1 (stereo not given)	16.4	88.3*	63.9	-14.1
O=C(O)c1ccc(/C=C2\SC(=S)N(Nc3ccccc3)C2=O)cc1	/	/	-10.9	/
Cc1nc2ccccc2c(=O)n1/N=C/c1cn[nH]c1-c1ccccc1	/	/	9.1	/
O=C(/C=C/c1ccc(OCc2ccccc2)c(OCc2ccccc2)c1)c1cccnc1	100.3*	0.3	30.7	-38.9
CC(C)(C)NC(=O)C(=O)NCCC1=CCCCC1	-8.8	-5.2	1.1	4.7
CCOC(=O)c1ccc(CC2S/C(=C(\C#N)C(C)=O)NC2=O)cc1 (stereo not given)	-8.6	-2.7	27.2	-3.3
CCOc1ccc(C(=O)/C=C/c2cn(CN3CCN(C)CC3)c3ccccc23)cc1	1.1	28.5	55.9	-28.4
O=C(/C(N=Nc1cccc([N+](=O)[O-])c1)=C(/O)c1ccc(Br)cc1)C(F)(F)F	/	/	70.1*	/
CSc1nc(Sc2ccccc2)c2ccccc2n1	-7.0	36.5	31.1	-7.7
COc1ccccc1NC(=O)Cn1c(=O)n(CCc2c[nH]c3ccccc23)c(=O)c2cccnc21	65.1*	11.0	22.9	-1.0
COc1ccc(N2CCN(C(=O)C3CCC(Cn4c(=S)[nH]c5ccccc5c4=O)CC3)CC2)cc1 (stereo not given)	99.3*	40.8	70.8*	-8.3
CCn1c(=O)c([N+](=O)[O-])c(Cl)c2ccccc21	-2.5	62.1*	107.6*	-28.4
SMILES	Lmaj promast	WT yeast gro inh	CHOP inhibitor	Arbovirus inh
CN(C)S(=O)(=O)c1ccc(C(=O)Nc2nc(-c3cc4ccccc4o3)cs2)cc1	-0.4	9.8	44.7	0.9
O=C(N/N=C\c1ccc(Cl)s1)c1ccc(Cn2cccn2)o1	4.8	-16.5	-1.2	-17.6
Cc1cnn(-c2nc(-c3cccs3)cc(C(F)(F)F)n2)c1	7.6	7.0	-3.3	8.3
O=C(N/N=C/c1cccnc1)C1CC1(c1ccccc1)c1ccccc1 (stereo not given)	12.9	-1.1	7.8	-1.2
COC(=O)C(CCSC)NC(=O)C12CC3CC(CC(C3)C1)C2 (stereo not given)	94.6*	-17.0	30.9	-0.8
O=C(C1=C(O)C(=O)N(Cc2ccco2)C1c1ccccc1)c1cccs1 (stereo not given)	-7.3	-25.8	19.6	5.2
Cc1ccc(NC(=O)c2nc[nH]c2C(=O)NCC(=O)OC(C)(C)C)cc1	/	/	3.0	/
O=S(=O)(c1ccccc1)c1nc(-c2cccs2)oc1NCC1CCCO1 (stereo not given)	85.6*	-5.3	25.8	4.4
CN(C)c1ccc(N=C/C=C2/N(C)c3ccccc3C2(C)C)cc1	90.3*	50.6	-0.2	-23.7
Cc1ccc(Oc2nc(CN3CCOCC3)nc3sc4c(c23)CCC(C)C4)cc1 (stereo not given)	75.7*	63.1*	54.8	-37.6
Cc1ccc(OCC(=O)Nc2ccc(CN3CCCCC3)cc2)c(C)c1	11.4	12.4	3.5	11.3
